Unmarked numbers belong to inactive results. Results filed as inconclusive are left out. Activity calls are given as the source filed them. Unless noted, calls come from the whole dose curve; as a rule, active = well fitted curve in either direction with a large enough effect (not every such curve was filed as active); inconclusive = small, poorly fitted or top-dose-only effect, or another doubt; inactive = flat fitted curve, though single readings scatter.
Experiments:
[1] = AP1 Signaling Pathway (AID 357); details: ME-180 AP-1-bla reporter, EGF-induced, beta-lactamase ratio, 5 h; at 17.2 µM (top of the series) unless noted;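 note: ME-180 reporter cells stimulated with EGF at its EC50 level; % is set by controls: 0 for no effect and ±100 for the full control effect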
In short: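 A ratiometric CCF4 readout (405 nm excitation; 460 and 530 nm emission) quantified AP-1-driven beta-lactamase in ME-180 cells after 5 h with compound and EC50 EGF; AC50 values were derived for activators and inhibitors.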

[2] = NFAT Signaling Pathway (AID 444); details: Jurkat NFAT-bla M1, carbachol, beta-lactamase ratio, 5 h; at 17.2 µM (top of the series) unless noted;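 note: carbachol stimulus at about its EC50 of 1 µM final; % is set by controls: 0 for no effect and ±100 for the full control effect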
In short: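 Jurkat cells carrying an NFAT-driven β-lactamase reporter and co-transfected muscarinic M1 receptor were treated with compound plus carbachol (1 uM final, an EC50 level) for 5 h at 37 °C. CCF4 loading followed for 1 h at RT; 460/530 nm ratio gave %activity.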

[3] = Stat Signaling Pathway (AID 446); details: ME-180 (cervical carcinoma) SIE beta-lactamase reporter, IL-6 stimulated, 5 h; at 17.2 µM (top of the series) unless noted;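 note: ME-180 cervical cancer cells given 40 pM IL-6 alongside compound; SIE-controlled beta-lactamase reporter measured as 460/530 nm FRET emission ratio; % is set by controls: 0 for no effect and ±100 for the full control effect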
In short: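 Compound effects on IL-6-induced STAT reporter activity were measured in ME-180 cells. After overnight culture, cells were co-treated with 40 pM IL-6 for 5 hrs before beta-lactamase substrate loading at room temperature.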

[4] = molecular target: Glucocorticoid receptor (Homo sapiens) (UniProt P04150); experiment: GR-GFP Redistribution (AID 450;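 active = compounds whose dose series gives a full or clear partial fitted curve of increased nuclear translocation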; note: potency is the fitted concentration of half-maximal effect)
Glucocorticoid receptor (Homo sapiens), sequence (P04150 whole entry, looked up, the tested form may be a part): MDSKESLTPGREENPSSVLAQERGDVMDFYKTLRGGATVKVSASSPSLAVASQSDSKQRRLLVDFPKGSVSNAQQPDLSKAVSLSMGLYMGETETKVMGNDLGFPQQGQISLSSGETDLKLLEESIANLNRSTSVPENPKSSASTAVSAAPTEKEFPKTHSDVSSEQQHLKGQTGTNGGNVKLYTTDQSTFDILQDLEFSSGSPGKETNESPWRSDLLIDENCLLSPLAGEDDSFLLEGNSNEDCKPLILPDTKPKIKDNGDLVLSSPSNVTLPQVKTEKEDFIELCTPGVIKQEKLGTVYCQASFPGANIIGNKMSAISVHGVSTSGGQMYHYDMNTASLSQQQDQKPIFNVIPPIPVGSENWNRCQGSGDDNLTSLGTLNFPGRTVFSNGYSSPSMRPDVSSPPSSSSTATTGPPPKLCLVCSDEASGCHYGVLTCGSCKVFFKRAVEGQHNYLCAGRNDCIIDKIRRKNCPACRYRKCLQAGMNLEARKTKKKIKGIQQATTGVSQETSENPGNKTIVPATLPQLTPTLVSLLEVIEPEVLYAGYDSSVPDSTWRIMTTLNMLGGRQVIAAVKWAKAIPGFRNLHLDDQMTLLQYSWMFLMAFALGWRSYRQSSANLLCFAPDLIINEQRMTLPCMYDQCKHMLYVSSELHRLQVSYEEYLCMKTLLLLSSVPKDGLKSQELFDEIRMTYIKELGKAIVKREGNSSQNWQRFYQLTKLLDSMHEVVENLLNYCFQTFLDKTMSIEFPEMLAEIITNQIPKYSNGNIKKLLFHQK

[5] = molecular target: Glucocorticoid receptor (Homo sapiens) (UniProt P04150); experiment: GR-EFC Redistribution (AID 451; calls by dose curve; note: potency is the fitted concentration of half-maximal effect); details: CHO-K1 GR-EFC translocation, beta-gal luminescence, 2 h
In short: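 CHO-K1 cells stably expressing nuclear-localized β-gal enzyme acceptor and GR fused C-terminally to the enzyme donor fragment; ligand-driven nuclear translocation restores β-gal by complementation. Compounds titrated up to 46 uM final, 2 h at 37 °C; luminescence read.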

[6] = molecular target: Mitogen-activated protein kinase 10 (Mus musculus) (UniProt Q61831); experiment: JNK3 AlphaScreen Assay (AID 530);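 note: kinase came from lysate of stimulated human HepG2 cells; signal reports phosphorylation of biotinylated GST-cJun 1-79 at Ser73 with 10 µM ATP; % is set by controls: 0 for no effect and ±100 for the full control effect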
In short: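 Phosphorylation of biotinylated GST-cJun(1-79) at Ser73 is measured by AlphaScreen proximity luminescence. Enzyme is JNK3 in HepG2 lysates activated with interleukin-1beta and tumor necrosis factor alpha; ATP is 10 uM final.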

[7] = molecular target: 3',5'-cyclic-AMP phosphodiesterase 4B (Homo sapiens) (UniProt Q07343); experiment: qHTS Assay for Inhibitors of PDE-IV (AID 607; active = well fitted activation curve with a large enough effect in the main read-out, with a control signal flat, not every such curve was filed as active; note: % of control where 0% means no effect)
3',5'-cyclic-AMP phosphodiesterase 4B (Homo sapiens), sequence (Q07343 whole entry, looked up): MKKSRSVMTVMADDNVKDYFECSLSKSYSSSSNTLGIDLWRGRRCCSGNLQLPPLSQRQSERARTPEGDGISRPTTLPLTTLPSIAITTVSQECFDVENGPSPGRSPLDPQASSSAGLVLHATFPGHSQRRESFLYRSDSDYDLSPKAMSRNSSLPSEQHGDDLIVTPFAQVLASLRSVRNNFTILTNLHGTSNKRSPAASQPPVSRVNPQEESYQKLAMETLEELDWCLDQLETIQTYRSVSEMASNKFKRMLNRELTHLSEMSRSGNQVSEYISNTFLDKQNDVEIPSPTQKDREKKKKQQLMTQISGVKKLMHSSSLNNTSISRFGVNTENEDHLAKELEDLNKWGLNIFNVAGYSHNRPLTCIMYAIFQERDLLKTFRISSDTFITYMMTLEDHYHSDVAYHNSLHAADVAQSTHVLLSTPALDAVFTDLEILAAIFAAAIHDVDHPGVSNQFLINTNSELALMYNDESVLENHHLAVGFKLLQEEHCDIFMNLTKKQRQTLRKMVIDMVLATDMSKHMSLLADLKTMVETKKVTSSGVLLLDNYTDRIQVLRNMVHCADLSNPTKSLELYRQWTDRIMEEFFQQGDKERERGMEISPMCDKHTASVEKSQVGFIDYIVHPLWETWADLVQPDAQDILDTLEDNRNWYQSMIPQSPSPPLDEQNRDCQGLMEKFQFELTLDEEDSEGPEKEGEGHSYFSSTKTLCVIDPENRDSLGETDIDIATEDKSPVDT
In short: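 ACTOne HEK293 cells carry a modified cAMP-gated CNG channel and express endogenous PDE4; plated 1000 cells/well, compounds up to 22.9 uM final. Membrane-potential dye fluorescence (ex 535/em 590) was read; parental cells received 10 uM forskolin + 100 uM RO 20-1724.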

[8] = molecular target: Guanine nucleotide-binding protein G(i) subunit alpha-1 (Homo sapiens) (UniProt P63096); experiment: qHTS Assay for Inhibitors of RGS12 GoLoco Motif Activity (Green Fluorophore) (AID 879; active = well fitted curve in the direction sought with a large enough effect; an effect the other way counts as inactive or inconclusive;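 note: 0% = labeled peptide with Gαi1 and full inhibition = labeled peptide alone without protein; negative values mean loss of peptide binding seen as reduced polarization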)
Guanine nucleotide-binding protein G(i) subunit alpha-1 (Homo sapiens), sequence (P63096 whole entry, looked up): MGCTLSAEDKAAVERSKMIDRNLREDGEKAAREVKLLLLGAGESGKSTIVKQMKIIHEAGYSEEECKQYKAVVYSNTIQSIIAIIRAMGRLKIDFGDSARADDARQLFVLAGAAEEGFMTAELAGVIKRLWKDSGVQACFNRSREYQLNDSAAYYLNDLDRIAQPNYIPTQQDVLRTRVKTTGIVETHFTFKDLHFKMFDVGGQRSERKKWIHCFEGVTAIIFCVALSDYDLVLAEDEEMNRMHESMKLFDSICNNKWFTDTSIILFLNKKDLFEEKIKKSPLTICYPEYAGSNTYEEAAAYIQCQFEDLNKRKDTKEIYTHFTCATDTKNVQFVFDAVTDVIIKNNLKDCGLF
In short: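 A drop in FITC polarization marked displacement of the FITC-tagged RGS12 GoLoco peptide (10 nM) from Gαi1 (50 nM). Compounds were incubated 10 min at room temperature in Tris pH 7.5 buffer containing 150 mM NaCl, 0.1 mM GDP and 0.05% NP40; unlabeled peptide titration served as control.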

[9] = qHTS Assay for Identification of Small Molecule Agonists for Thrombopoietin (TPO) Signaling Pathway (AID 917; active = well fitted curve in the direction sought with a large enough effect; an effect the other way counts as inactive or inconclusive; note: potency is the fitted concentration of half-maximal effect)
In short: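 Cell-based luciferase reporter screen. Mouse Ba/F3 line stably expressing human TPO receptor; IL-3 removed overnight before plating. Co-treatment with compound and EC50 TPO (26 pM), 24 hrs at 37 C, then luminescence.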

[10] = molecular target: Muscarinic acetylcholine receptor M1 (Rattus norvegicus) (UniProt P08482); experiment: qHTS Assay for Antagonists of Acetylcholine Muscarinic M1 Receptor: Measurement of IP-One Response (AID 944; active = well fitted curve in the direction sought with a large enough effect; an effect the other way counts as inactive or inconclusive; note: nearly all actives have a fitted effect of over 75% in size)
Muscarinic acetylcholine receptor M1 (Rattus norvegicus), sequence (P08482 whole entry, looked up): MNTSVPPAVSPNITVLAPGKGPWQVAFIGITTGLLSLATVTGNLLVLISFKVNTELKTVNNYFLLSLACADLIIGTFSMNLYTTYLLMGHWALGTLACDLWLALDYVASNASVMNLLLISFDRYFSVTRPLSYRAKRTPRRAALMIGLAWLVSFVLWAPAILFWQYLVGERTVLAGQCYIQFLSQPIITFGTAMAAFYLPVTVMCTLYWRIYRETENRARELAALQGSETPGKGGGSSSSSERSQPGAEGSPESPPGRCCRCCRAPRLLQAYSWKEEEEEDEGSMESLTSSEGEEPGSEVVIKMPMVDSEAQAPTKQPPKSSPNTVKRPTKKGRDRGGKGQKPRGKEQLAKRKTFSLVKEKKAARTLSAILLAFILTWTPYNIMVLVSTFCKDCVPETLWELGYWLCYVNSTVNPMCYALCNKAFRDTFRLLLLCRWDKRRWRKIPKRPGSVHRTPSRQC
In short: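 Antagonist mode with rat M1 receptor transfected into CHO cells. Compound is added first for 10 min, carbachol at its EC80 follows for 30 min, and lysis reagents then allow TR-FRET detection of accumulated IP1.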

[11] = molecular target: Pyruvate kinase (Leishmania mexicana) (UniProt Q27686); experiment: qHTS Validation Assay for Inhibitors of Leishmania Mexicana Pyruvate Kinase (AID 945; active = well fitted curve in the direction sought with a large enough effect; an effect the other way counts as inactive or inconclusive;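 note: 0% = DMSO only neutral control wells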)
Pyruvate kinase (Leishmania mexicana), sequence (Q27686 2-499 E452W): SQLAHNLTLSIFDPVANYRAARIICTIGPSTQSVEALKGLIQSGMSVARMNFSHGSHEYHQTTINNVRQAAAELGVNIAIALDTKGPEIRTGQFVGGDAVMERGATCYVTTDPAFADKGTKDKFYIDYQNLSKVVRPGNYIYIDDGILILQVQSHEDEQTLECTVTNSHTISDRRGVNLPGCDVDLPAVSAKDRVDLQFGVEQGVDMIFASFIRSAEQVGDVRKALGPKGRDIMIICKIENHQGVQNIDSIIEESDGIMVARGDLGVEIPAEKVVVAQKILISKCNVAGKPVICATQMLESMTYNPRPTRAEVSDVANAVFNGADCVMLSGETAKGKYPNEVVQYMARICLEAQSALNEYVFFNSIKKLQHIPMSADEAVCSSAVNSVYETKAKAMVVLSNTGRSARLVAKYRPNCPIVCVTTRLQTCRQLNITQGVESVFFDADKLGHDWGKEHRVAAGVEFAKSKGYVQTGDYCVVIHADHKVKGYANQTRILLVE
In short: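 Purified LmPYK (E451W mutant, 0.2 nM) was incubated 1 h at room temperature with 0.5 mM PEP and 0.1 mM ADP in 50 mM imidazole pH 7.2, 50 mM KCl, 7 mM MgCl2; ATP formed was read by PKLight luminescence, normalized to DMSO wells.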

[12] = molecular target: Pyruvate kinase PKM (Homo sapiens) (UniProt P14618); experiment: qHTS Assay for Activators of Human Muscle Pyruvate Kinase (AID 954; active = well fitted curve in the direction sought with a large enough effect, not every such curve was filed as active;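 note: 0% = uninhibited enzyme and -100% = no enzyme or full thiadiazolimine inhibition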)
Pyruvate kinase PKM (Homo sapiens), sequence (P14618 whole entry, looked up): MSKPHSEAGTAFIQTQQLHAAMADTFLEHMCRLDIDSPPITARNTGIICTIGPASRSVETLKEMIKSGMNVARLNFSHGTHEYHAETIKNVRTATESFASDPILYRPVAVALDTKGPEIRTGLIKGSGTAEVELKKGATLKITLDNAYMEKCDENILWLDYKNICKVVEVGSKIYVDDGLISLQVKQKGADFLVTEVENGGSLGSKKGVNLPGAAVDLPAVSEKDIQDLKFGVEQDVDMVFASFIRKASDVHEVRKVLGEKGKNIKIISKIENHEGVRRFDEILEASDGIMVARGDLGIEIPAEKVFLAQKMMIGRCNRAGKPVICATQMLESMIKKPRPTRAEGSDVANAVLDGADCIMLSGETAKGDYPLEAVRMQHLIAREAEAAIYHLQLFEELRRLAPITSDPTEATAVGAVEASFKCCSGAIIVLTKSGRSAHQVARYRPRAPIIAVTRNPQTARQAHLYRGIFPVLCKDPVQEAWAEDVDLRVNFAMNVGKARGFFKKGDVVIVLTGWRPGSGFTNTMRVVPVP
In short: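 A coupled luminescent readout tracked ATP made from ADP by purified PKM2. Final conditions included 0.1 nM enzyme, PEP and ADP at 0.5 and 0.1 mM, pH 7.2 imidazole buffer with BSA, and a one-hour room-temperature reaction.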

[13] = molecular target: Alpha-galactosidase A (Homo sapiens) (UniProt P06280); experiment: Counterscreen for Glucocerebrosidase Inhibitors: qHTS Assay for Human alpha-Galactosidase at pH 4.5 (AID 992; active = well fitted curve in the direction sought with a large enough effect; an effect the other way counts as inactive or inconclusive; note: 0% is about no effect)
Alpha-galactosidase A (Homo sapiens), sequence (P06280 whole entry, looked up): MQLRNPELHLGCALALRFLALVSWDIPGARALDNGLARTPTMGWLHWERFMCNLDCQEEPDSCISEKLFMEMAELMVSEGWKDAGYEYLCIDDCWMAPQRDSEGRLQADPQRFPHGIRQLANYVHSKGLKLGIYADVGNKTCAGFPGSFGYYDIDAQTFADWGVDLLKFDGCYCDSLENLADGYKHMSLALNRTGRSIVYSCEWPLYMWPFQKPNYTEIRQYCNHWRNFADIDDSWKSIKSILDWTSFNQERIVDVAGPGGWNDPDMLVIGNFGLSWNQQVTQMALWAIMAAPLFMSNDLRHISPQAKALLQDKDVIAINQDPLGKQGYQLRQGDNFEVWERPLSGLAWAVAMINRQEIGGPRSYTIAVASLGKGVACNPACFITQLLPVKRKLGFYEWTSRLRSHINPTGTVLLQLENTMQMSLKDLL
In short: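 Citrate buffer pH 4.5, Tween-20 0.005%. Enzyme 2 nM, substrate 80 uM, 20 min RT. Stop pH 10. Fluorescence Ex 365/Em 440. AC50 by Hill fit.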

[14] = molecular target: alpha-glucosidase (Oryza sativa, rice) (UniProt Q653V4); experiment: Counterscreen for Glucocerebrosidase Inhibitors: qHTS Assay for Rice alpha-Glucosidase at pH 5.0 (AID 997; active = well fitted curve in the direction sought with a large enough effect; an effect the other way counts as inactive or inconclusive;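 note: 0% = full activity with enzyme and -100% = basal without enzyme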)
In short: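 Endpoint fluorogenic assay at pH 5.0: compounds (0.7 nM to 77 uM) titrated against 4 nM rice enzyme and 400 uM 4-MU-alpha-glucoside for 20 min at room temperature; NaOH/glycine stop, read ex 365/em 440 nm, Hill-fitted AC50.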

[15] = qHTS Assay for Identification of Small Molecule Antagonists for NFkB Signaling Pathway (AID 895; active = well fitted inhibition curve with a large enough effect in the signal ratio, with a control signal flat, not every such curve was filed as active; the % refers to the signal ratio; note: potency is the fitted concentration of half-maximal effect)
In short: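 NFkB-bla ME-180 cervical carcinoma cells with beta-lactamase reporter under NFkB response element; compounds added, then TNF alpha at 10 pM final (EC50), 5 h at 37 C. LiveBLAzer substrate 2 h, room temperature; emission 460/530 nm at 405 nm excitation.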

[16] = molecular target: Cytochrome P450 3A4 (Homo sapiens) (UniProt P08684); experiment: qHTS Assay for Activators of Cytochrome P450 3A4 (AID 885; active = well fitted curve in the direction sought with a large enough effect; an effect the other way counts as inactive or inconclusive; note: nearly all actives have a fitted effect of over 65% in size)
Cytochrome P450 3A4 (Homo sapiens), sequence (P08684 whole entry, looked up): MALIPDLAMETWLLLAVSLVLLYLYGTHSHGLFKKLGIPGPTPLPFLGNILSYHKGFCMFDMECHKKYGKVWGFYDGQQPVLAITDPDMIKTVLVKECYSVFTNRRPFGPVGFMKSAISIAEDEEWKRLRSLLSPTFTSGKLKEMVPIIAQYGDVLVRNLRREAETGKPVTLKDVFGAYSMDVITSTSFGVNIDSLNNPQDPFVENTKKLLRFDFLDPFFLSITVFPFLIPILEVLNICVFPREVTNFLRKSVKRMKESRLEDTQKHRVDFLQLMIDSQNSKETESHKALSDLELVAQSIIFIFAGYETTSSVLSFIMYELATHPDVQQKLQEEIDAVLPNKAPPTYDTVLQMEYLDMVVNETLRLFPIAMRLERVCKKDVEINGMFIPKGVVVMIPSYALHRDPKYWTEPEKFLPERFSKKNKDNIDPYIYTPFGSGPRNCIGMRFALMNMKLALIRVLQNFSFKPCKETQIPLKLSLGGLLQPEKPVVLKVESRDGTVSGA
In short: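 CYP3A4 activity: Luciferin-PPXE O-dealkylation, 25uM substrate, 200mM KPO4, RT throughout. Read-out is luciferase luminescence; higher values reflect activation.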

Row | Structure (SMILES) | activity change, negative = inhibition [1] | activity change, negative = inhibition [2] | activity, negative = inhibition [3] | Potency [4] [µM] | Potency [5] [µM] | Potency [6] | Potency [7] | activity change, negative = inhibition [6] | outcome [8] | Potency [9] | Potency [10] | Potency [11] | outcome [12] | outcome [13] | outcome [14] | Potency [15] | Potency [16]
1 | Nc1ncn([C@@H]2O[C@@H](CO)[C@@H](O)[C@H]2O)c(=O)n1 | -29.6% [at 38 µM] | -6.36% [at 38 µM] | 2.98% [at 38 µM] | > 46 | > 46 | inactive | inactive |  |  |  |  |  |  |  |  |  | 
2 | C[N+](C)(C)CCN[N@@+]1(C)CCCc2ccccc21 | -2.74% [at 7.69 µM] | -8.45% [at 7.69 µM] | 7.61% [at 7.69 µM] | > 46 | > 9.22 |  | inactive | 4.98% [at 11.4 µM] |  |  |  |  |  |  |  |  | 
3 | CN1C[C@H](C(=O)N[C@]2(C)O[C@]3(O)[C@H]4CCCN4C(=O)[C@H](Cc4ccccc4)N3C2=O)C[C@H]2c3cccc4[nH]cc(c34)C[C@@H]21 | 1.56% | -6.21% | -7.06% | > 20.6 | > 20.6 | inactive | inactive |  |  |  |  |  |  |  |  |  | 
4 | NCCC[C@@](N)(C(=O)O)C(F)F | 6.84% [at 38 µM] | -7.76% [at 38 µM] | 2.8% [at 38 µM] | > 46 | > 46 | inactive | inactive |  | inactive | inactive | inactive | inactive | inactive | inactive | inactive |  | 
5 | CCCCCc1nc2sc3c(c2c(=O)n1N)CCC3 | -5.09% | -10.1% | -13% | > 20.6 |  |  |  |  |  |  |  |  |  |  |  |  | 
6 | Cc1cc(N2CCCCC2)nc2ccc(Cc3ccc4nc(N5CCCCC5)cc(C)c4c3)cc12 | -0.0465% [at 7.69 µM] | -1.68% [at 7.69 µM] | 8.27% [at 7.69 µM] | > 46 | > 9.22 |  |  | 13.5% [at 11.4 µM] |  |  |  |  |  |  |  |  | 
7 | O=C(O)c1cc(Cl)cc(Cc2cc(Cl)cc(C(=O)O)c2O)c1O | 10.2% [at 7.69 µM] | 10.6% [at 7.69 µM] | -2.39% [at 7.69 µM] | > 46 | > 9.22 |  | inactive | 4.28% [at 11.4 µM] |  |  |  |  |  |  |  |  | 
8 | N[C@H](Cc1ccc(F)cc1)C(=O)O | 14.8% [at 38 µM] | -1.52% [at 38 µM] | -8.01% [at 38 µM] | > 46 | > 46 | inactive | inactive |  | inactive | inactive |  | inactive | inactive | inactive | inactive |  | 
9 | OC[C@@H]1O[C@@H](n2cnc3c(Nc4ccccc4)ncnc32)[C@@H](O)[C@H]1O | 7.84% [at 38 µM] | 0.0847% [at 38 µM] | -14.3% [at 38 µM] | > 46 | > 46 | inactive | inactive |  | inactive | 3.98 µM (active) | inactive | inactive | inactive | inactive | inactive | 2.24 µM (active) | 
10 | Cc1ccc(C(C)C)c(OCCNc2nc3c(c(=O)n(C)c(=O)n3C)n2C)c1 | -0.712% | 13.4% | -22.6% | > 20.6 |  |  |  |  |  |  |  |  |  |  |  |  | 
11 | COc1ccccc1Nc1ncnc2c1cnn2-c1cccc(C)c1 | -28.5% | -14.7% | -6.58% | > 20.6 |  |  |  |  |  |  |  |  |  |  |  |  | 
12 | O=C(CSc1ncnc2nc[nH]c12)c1ccccc1 | -9.01% [at 7.69 µM] | 11.7% [at 7.69 µM] | 1.65% [at 7.69 µM] | > 46 | > 9.22 |  | inactive | -0.309% [at 11.4 µM] |  |  |  |  |  |  |  |  | 
13 | NC(=S)c1ccc[n+]([C@@H]2O[C@@H](COP(=O)([O-])OP(=O)(O)OC[C@@H]3O[C@@H](n4cnc5c(N)ncnc54)[C@@H](OP(=O)(O)O)[C@H]3O)[C@@H](O)[C@H]2O)c1 | 5.32% [at 38 µM] | -7.28% [at 38 µM] | 1.28% [at 38 µM] | > 46 | > 46 | inactive | inactive |  | inactive | inactive | inactive | inactive | inactive | inactive | inactive |  | inactive
14 | COc1cccc(OC)c1OCCNC[C@@H]1CSc2ccccc2O1 | 18% [at 38 µM] | -12.7% [at 38 µM] | -23.8% [at 38 µM] | > 46 | > 46 | inactive | inactive |  | inactive | inactive |  | inactive | inactive | inactive | inactive | inactive | 
